# Laboratory results taken from ChEMBL document CHEMBL1961873, “Compounds: GSK PKIS; Assays: Nanosyn kinase panel” (2012).
# Key:
# [1] = target: Leukocyte tyrosine kinase receptor (Homo sapiens) (UniProt P29376); conditions: at 1 µM;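 note: each value is the mean inhibition of LTK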
# [2] = target: Tyrosine-protein kinase Lyn (Homo sapiens) (UniProt P07948); conditions: at 0.1 µM
# [3] = target: Tyrosine-protein kinase Lyn (Homo sapiens) (UniProt P07948); conditions: at 1 µM
# [4] = target: Tyrosine-protein kinase Lyn (Homo sapiens) (UniProt P07948); conditions: at 0.1 µM; remark: listed apart in the source
# [5] = target: Tyrosine-protein kinase Lyn (Homo sapiens) (UniProt P07948); conditions: at 1 µM; remark: listed apart in the source
# [6] = target: T1, Tyrosine-protein kinase Mer (Homo sapiens) (UniProt Q12866); conditions: at 0.1 µM
# T1 sequence (whole entry): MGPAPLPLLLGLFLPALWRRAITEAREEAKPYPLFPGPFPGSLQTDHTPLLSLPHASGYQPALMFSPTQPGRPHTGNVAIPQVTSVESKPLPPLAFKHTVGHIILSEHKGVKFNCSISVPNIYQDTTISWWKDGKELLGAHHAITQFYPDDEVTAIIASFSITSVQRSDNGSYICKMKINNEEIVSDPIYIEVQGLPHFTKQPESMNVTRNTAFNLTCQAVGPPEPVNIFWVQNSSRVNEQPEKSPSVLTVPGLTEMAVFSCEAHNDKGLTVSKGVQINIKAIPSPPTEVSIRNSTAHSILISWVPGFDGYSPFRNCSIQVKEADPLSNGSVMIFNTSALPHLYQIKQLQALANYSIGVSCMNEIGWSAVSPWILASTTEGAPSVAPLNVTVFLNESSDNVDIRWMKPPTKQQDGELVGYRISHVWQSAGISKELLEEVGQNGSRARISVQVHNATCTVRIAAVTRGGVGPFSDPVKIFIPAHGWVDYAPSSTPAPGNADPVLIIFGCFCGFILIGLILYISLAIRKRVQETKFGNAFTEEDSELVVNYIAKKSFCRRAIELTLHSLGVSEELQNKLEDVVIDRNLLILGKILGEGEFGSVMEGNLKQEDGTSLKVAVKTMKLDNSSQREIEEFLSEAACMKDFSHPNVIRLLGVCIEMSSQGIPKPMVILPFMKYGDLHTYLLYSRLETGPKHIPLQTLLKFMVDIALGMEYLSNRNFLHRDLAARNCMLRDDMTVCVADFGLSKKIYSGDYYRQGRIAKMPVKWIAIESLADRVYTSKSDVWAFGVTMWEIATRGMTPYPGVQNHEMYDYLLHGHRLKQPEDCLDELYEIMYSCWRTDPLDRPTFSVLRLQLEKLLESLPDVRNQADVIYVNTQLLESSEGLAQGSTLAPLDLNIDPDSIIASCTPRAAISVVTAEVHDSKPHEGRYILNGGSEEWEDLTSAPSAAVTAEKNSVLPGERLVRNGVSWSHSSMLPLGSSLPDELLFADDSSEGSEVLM
# [7] = target: T1, Tyrosine-protein kinase Mer (Homo sapiens); conditions: at 1 µM
# [8] = target: Hepatocyte growth factor receptor (Homo sapiens) (UniProt P08581); conditions: at 0.1 µM
# [9] = target: Hepatocyte growth factor receptor (Homo sapiens) (UniProt P08581); conditions: at 1 µM
# [10] = target: T2, Muscle, skeletal receptor tyrosine-protein kinase (Homo sapiens) (UniProt O15146); conditions: at 0.1 µM
# T2 sequence (whole entry): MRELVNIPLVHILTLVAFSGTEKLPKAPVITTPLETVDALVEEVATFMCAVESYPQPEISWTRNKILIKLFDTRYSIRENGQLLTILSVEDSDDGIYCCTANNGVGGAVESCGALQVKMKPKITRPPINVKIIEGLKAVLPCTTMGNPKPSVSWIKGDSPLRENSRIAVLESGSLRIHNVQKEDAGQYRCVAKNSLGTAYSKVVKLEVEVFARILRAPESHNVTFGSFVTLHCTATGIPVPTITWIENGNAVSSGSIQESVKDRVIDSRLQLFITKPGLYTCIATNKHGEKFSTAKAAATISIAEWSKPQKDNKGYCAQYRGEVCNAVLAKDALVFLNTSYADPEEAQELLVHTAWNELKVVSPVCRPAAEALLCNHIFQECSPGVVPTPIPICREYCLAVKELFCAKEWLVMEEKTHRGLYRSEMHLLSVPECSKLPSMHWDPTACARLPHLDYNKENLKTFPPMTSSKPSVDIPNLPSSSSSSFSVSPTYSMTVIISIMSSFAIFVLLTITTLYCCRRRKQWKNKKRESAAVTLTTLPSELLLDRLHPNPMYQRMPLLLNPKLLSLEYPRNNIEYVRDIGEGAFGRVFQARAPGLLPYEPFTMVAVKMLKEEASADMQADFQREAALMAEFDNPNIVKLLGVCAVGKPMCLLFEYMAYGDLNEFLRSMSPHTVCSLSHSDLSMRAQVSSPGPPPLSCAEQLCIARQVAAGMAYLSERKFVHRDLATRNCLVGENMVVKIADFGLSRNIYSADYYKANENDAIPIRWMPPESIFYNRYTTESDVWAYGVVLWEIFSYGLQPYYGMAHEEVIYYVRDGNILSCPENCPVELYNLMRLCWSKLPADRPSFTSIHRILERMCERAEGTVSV
# [11] = target: T2, Muscle, skeletal receptor tyrosine-protein kinase (Homo sapiens); conditions: at 1 µM
# [12] = target: Platelet-derived growth factor receptor alpha (Homo sapiens) (UniProt P16234); conditions: at 0.1 µM
# [13] = target: Platelet-derived growth factor receptor alpha (Homo sapiens) (UniProt P16234); conditions: at 1 µM
# [14] = tested on: Platelet-derived growth factor receptor alpha (Homo sapiens), P16234 [D842V]; conditions: at 0.1 µM
# Chain of Platelet-derived growth factor receptor alpha (Homo sapiens), P16234 [D842V] (P16234 whole entry D842V): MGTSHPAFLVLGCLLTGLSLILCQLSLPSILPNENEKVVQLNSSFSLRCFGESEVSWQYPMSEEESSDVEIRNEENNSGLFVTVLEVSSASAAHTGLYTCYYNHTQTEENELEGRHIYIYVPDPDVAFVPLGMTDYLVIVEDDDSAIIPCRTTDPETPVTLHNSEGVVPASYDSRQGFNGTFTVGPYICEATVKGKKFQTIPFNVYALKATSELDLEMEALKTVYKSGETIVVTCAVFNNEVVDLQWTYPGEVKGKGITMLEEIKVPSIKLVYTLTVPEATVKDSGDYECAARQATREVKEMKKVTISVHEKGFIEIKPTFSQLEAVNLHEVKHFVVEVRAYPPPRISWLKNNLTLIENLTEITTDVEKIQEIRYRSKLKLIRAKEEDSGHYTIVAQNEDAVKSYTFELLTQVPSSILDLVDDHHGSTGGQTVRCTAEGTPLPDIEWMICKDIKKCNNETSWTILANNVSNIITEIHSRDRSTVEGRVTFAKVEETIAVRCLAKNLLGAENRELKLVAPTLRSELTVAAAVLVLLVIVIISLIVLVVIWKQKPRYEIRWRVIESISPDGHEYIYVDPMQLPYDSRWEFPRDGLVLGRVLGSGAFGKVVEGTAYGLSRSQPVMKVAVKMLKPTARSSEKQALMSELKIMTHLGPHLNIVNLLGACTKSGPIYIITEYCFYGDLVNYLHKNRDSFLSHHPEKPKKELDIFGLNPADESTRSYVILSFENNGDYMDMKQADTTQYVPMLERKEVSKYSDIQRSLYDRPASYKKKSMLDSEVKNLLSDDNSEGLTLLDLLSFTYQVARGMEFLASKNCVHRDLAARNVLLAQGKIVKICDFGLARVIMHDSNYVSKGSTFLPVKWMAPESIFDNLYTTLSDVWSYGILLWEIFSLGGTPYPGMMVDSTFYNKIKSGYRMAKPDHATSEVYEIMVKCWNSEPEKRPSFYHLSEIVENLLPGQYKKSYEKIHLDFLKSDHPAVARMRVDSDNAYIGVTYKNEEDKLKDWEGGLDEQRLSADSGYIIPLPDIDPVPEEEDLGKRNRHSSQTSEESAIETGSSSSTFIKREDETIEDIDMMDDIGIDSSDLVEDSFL
# [15] = tested on: Platelet-derived growth factor receptor alpha (Homo sapiens), P16234 [D842V]; conditions: at 1 µM
# [16] = tested on: Platelet-derived growth factor receptor alpha (Homo sapiens), P16234 [T674I]; conditions: at 0.1 µM
# [17] = tested on: Platelet-derived growth factor receptor alpha (Homo sapiens), P16234 [T674I]; conditions: at 1 µM
# [18] = tested on: Platelet-derived growth factor receptor alpha (Homo sapiens), P16234 [V561D]; conditions: at 0.1 µM
# Chain of Platelet-derived growth factor receptor alpha (Homo sapiens), P16234 [V561D] (P16234 whole entry V561D): as the sequence (P16234 whole entry D842V) above, with V561D, V842D counted along it
# [19] = tested on: Platelet-derived growth factor receptor alpha (Homo sapiens), P16234 [V561D]; conditions: at 1 µM
# [20] = target: Platelet-derived growth factor receptor beta (Homo sapiens) (UniProt P09619); conditions: at 0.1 µM;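 note: reported value is the mean percent inhibition of the kinase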
# Chain of Platelet-derived growth factor receptor beta (Homo sapiens) (P09619 whole entry): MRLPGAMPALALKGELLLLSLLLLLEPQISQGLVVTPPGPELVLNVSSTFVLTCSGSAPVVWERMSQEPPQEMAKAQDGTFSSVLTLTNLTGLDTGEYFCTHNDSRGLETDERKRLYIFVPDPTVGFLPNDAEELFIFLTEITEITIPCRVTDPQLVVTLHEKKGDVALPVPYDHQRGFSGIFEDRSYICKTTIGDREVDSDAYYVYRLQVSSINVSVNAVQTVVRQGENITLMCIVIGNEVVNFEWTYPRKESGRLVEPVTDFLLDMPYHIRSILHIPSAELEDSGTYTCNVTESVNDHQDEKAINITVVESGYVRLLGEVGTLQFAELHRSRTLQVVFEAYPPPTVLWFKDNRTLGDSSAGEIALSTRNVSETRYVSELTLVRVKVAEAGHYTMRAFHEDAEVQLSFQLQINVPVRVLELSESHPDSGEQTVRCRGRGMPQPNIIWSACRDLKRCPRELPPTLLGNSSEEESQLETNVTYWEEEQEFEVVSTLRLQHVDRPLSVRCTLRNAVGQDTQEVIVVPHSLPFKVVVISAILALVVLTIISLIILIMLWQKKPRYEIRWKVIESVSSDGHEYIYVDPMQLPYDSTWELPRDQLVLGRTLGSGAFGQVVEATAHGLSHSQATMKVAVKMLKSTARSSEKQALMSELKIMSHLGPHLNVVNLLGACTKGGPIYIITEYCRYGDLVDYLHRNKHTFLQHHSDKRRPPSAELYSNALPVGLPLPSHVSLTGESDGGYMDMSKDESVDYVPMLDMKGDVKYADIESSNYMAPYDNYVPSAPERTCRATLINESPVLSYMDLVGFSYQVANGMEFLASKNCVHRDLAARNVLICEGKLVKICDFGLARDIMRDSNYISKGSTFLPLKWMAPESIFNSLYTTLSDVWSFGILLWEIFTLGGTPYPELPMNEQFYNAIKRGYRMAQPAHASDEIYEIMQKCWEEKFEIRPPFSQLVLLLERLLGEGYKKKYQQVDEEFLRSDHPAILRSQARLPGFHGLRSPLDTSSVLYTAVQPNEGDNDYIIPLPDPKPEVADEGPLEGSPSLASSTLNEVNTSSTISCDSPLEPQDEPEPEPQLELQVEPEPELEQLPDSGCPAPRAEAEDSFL
# Chain of Leukocyte tyrosine kinase receptor (Homo sapiens) (P29376 whole entry): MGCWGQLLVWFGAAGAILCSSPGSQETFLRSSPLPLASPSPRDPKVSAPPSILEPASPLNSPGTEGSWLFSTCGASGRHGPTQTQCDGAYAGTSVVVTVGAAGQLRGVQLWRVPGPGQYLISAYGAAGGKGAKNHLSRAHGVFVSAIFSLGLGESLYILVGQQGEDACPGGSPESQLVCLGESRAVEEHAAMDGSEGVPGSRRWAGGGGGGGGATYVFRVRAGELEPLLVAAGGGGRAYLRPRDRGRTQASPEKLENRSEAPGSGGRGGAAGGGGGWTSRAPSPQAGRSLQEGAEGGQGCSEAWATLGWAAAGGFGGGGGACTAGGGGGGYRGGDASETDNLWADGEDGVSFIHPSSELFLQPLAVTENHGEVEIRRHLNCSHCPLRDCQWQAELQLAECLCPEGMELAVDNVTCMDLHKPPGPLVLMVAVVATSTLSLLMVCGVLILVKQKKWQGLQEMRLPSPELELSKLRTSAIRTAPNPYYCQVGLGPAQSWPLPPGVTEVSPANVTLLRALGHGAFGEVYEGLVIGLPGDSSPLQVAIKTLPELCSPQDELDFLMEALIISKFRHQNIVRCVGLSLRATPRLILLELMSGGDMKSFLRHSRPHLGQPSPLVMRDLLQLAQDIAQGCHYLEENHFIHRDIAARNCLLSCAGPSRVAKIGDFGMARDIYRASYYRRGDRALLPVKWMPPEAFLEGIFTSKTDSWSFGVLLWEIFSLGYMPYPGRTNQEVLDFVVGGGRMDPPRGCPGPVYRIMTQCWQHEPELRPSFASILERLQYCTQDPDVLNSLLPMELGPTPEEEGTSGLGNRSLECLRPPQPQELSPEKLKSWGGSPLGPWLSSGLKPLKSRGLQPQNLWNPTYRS
# Chain of Tyrosine-protein kinase Lyn (Homo sapiens) (P07948 2-512 limits assumed): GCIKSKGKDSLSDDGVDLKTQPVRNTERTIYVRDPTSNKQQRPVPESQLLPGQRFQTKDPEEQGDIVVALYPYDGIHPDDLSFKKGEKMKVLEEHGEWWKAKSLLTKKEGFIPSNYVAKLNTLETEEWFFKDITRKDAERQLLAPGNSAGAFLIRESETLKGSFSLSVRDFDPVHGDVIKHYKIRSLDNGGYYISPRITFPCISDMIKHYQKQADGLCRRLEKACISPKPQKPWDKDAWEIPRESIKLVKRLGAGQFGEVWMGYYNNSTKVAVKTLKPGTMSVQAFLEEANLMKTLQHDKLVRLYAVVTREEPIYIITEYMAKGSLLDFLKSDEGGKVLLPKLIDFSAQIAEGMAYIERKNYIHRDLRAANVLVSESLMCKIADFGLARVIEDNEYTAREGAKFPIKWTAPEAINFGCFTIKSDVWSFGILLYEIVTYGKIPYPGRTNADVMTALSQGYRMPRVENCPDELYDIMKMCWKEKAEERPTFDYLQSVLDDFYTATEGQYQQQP
Structure (SMILES),inhibition [1] [%],inhibition [2] [%],inhibition [3] [%],inhibition [4] [%],inhibition [5] [%],inhibition [6] [%],inhibition [7] [%],inhibition [8] [%],inhibition [9] [%],inhibition [10] [%],inhibition [11] [%],inhibition [12] [%],inhibition [13] [%],inhibition [14] [%],inhibition [15] [%],inhibition [16] [%],inhibition [17] [%],inhibition [18] [%],inhibition [19] [%],inhibition [20] [%]
CC(=O)Nc1cccc(C#Cc2cncnc2Nc2ccc(OCc3cccc(F)c3)c(Cl)c2)n1,1.48,0.69,4.88,0.67,3.79,-0.16,0.67,-2.7,2.91,2.44,2.93,2.49,8.73,1.14,2.21,-0.15,-0.14,3.24,1.4,6.88
COc1ccc2cc(-c3c(-c4ccncc4)nc(-c4ccc([S+](C)[O-])cc4)n3C)ccc2c1 (centres undefined),2.37,2.95,9.35,1.98,6.67,0.48,6.32,4.07,-0.71,1.76,3.4,2.55,10,2.12,4.78,3.93,2.95,-1.44,3.24,2.46
O=C1NC(=O)C(c2ccc(Cl)cc2)=C1Nc1ccc(Cl)c(C(=O)O)c1,-0.2,0.02,-0.5,-2.02,-0.81,1.27,0.08,-1.14,-0.38,-1.83,2.23,1.93,7.23,1.16,2.61,0.45,1.25,3.89,3.15,4.09
O=C1NC(=O)C(N2CCc3ccccc32)=C1c1ccc(Cl)cc1,1.64,6.82,6.94,5.14,4.26,4.06,6.47,-1.68,7.33,2.09,3.86,13.4,15.4,3.39,6.57,10.4,7.21,3.93,6.68,–
Cc1cc(O)cc(C)c1/C=C/c1cncc(-c2nn[nH]n2)c1,27.8,21.9,78.4,17,73.9,2.28,5.61,3.29,8.95,2.58,2.94,10.7,50.9,2.87,22.2,7.51,5.59,12.1,59.3,9.66
Cc1ccc(C(=O)NC2CCCCC2)cc1-c1ccc(C(=O)NCC2CC2)cc1,0.02,2.9,2.6,1.53,0.34,1.63,3.6,4.53,5.05,6.01,8.57,12.3,12.8,2.47,1.67,4.09,-1.01,1.21,17.2,6.66
Fc1cccc(COc2ccc(Nc3ncnc4sc(-c5cccs5)cc34)cc2Cl)c1,1.68,0.57,1.59,0.13,2.6,1.5,0.96,-1.35,-0.09,-0.17,2.36,2.17,5.87,1.25,2.11,3.52,9.66,4.39,4.26,3.06
Fc1cccc(COc2ccc(Nc3ncnc4cc(-c5ccc[nH]5)sc34)cc2Cl)c1,9.35,2.95,7.02,1.43,4.65,1.29,5.95,-0.09,4.48,1.3,6.25,9.2,15.6,2.17,4.7,4.02,4.37,2.42,5.59,3.02
NC(=O)c1cccc(Nc2nccc(Nc3cccc4[nH]ncc34)n2)c1,39,58.5,91.3,52.3,88.9,-0.28,8.27,-1.63,4.73,1.07,15.3,23.7,71.3,13.2,67.7,-2.44,4.54,20.7,70.4,42.1
COc1ccc(COc2ccc(Cc3cnc(N)nc3N)cc2OC)cc1,-0.41,0.58,0.33,0.18,2.08,2.31,3.48,2.14,5.98,4.72,9.52,10.9,15.7,0.95,1.88,2.62,1.3,2.4,5.93,8.68
Cn1cc(C=C2C(=O)Nc3cccnc32)c2ccccc21,5.51,6.97,41.8,5.53,36,2.2,16.9,0.96,5.5,3.74,12.8,19.5,65.3,9.02,47.1,5.86,20.2,12.4,58.7,12.5
COc1cc2ncn(-c3cc(OCc4ccccc4Cl)c(C(N)=O)s3)c2cc1OC,4.03,3.15,25.6,2.45,21.1,1.26,8.5,-0.6,19.7,4.75,21.2,46.7,90.5,30.4,82.2,9.35,69.7,39.1,83.3,41
O=C1NC(=O)C(c2cccc(Cl)c2)=C1Nc1ccc(O)c(Cl)c1,0.35,1.27,3.18,0.38,3.63,-0.5,3.08,0.77,3.7,0.25,2.41,6.23,15.1,4.44,6.47,1.04,1.36,2.63,9.34,0.85
